Bioassay records deposited in PubChem BioAssay by National Center for Advancing Translational Sciences (NCATS).
Only some compounds are listed: those with a hit (about 19% of all), similar ones and a draw of the others.
IL-1B inflam inh = inhibitors of inflammasome signaling (IL-1 beta secretion); activity change, % at 57.5 µM; hit rate 4.7% among 360,000; THP-1 LPS/ATP IL-1B secretion, AlphaLISA, 16 h; stronger effect = lower value; AID 743279; in the data active = activity change below about -50%; inconclusive = mostly about -30% to -49%
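THP-1 cells pretreated 1 hr with compounds (up to 57.5 uM final), then stimulated with LPS (250 ng/mL final) plus ATP (1.25 mM final); secreted IL-1B measured by AlphaLISA after 16 hr, decreased signal indicating inhibition.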
HT1080NT lethal = kills 2HG-producing HT-1080-NT fibrosarcoma cells; Potency, µM (top dose mostly 46.1 µM), for the others: at the highest dose activity, negative = less viability, usual class: cytotoxic; HT-1080-NT fibrosarcoma viability, CellTiter-Glo ATP luminescence, 48 h; hit rate 1.6% among 360,000;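 note: NT is the 2HG producing partner of a matched IDH1 knockdown line; potency is the fitted concentration of half-maximal effect; 0% = DMSO-treated cells and -100% = media-only wells without cells; nearly all actives have a fitted effect of over 55% in size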
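HT-1080-NT; 750 cells/well; 5% FBS RPMI; 48 h compound, 37 degrees C; CellTiter-Glo luminescence; curve fitting and curve-class assignment.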
HT1080 IDH1KD tx = kills HT-1080 cells with IDH1 knockdown; HT-1080 IDH1 knockdown viability, ATP luminescence, 48 h; Potency, µM (top dose mostly 46.1 µM), without a hit: at the highest dose activity, negative = toxicity, most hits filed as cytotoxic; hit rate 2% among 360,000; AID 686971;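 note: potency is the fitted concentration of half-maximal effect; 0% = DMSO wells and -100% = cell-free medium wells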
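IDH1KD HT-1080 cells, 750/well, RPMI + 5% FBS; compound pinned after 2 h settling; 48 h, 37 °C; CellTiter-Glo luminescence; % activity normalised to DMSO and no-cell wells; curves fitted, classed by r2 and efficacy.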
TDP1 cell CPT = DT40-hTDP1 cell growth loss with CPT | Potency, µM (top dose mostly 46.2 µM), inactives show top-dose activity change, negative = growth inhibition, hits mostly inhibitors | chicken DT40 Tdp1-/-;hTDP1 cells + 20 nM CPT, ATP luminescence, 48 h | AID 686979 | hit rate 12% among 420,000; note: potency is the fitted concentration of half-maximal effect; nearly all actives have a fitted effect of over 55% in size
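Cell growth measured by CellTiter-Glo luminescence after a minimum 48 h, 37 C compound exposure with 20 nM CPT in Tdp1-knockout DT40 cells stably expressing hTDP1, seeded 400/well; qHTS titration format.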
TDP1 cell noCPT = qHTS for Inhibitors of human tyrosyl-DNA phosphodiesterase 1 (TDP1): qHTS in cells in absence of CPT; hit rate 15% among 420,000; DT40 Tdp1-/- hTDP1 cells, no CPT, ATP luminescence, 48 h; Potency, µM (titrated, usually from 46.2 µM), inactives show at the highest dose activity change, negative = growth inhibition, actives largely listed as inhibitors; note: potency is the fitted concentration of half-maximal effect; nearly all actives have a fitted effect of over 55% in size
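Growth kinetics read by CellTiter-Glo luminescence after ≥48 hr at 37 °C. Cells: DT40 Tdp1-/- stably carrying human TDP1, 400 per well, compound exposure in the absence of CPT (DMSO vehicle).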
Active calls of the source: *. Unless noted, calls come from the whole dose curve; as a rule, active = well fitted curve in the direction sought with a large enough effect; inconclusive = small, poorly fitted or top-dose-only effect, or another doubt; inactive = no such curve, though single readings can be large; an effect the other way counts as inactive or inconclusive. Unless noted, % is set by controls: 0 for no effect and ±100 for the full control effect.

`Cc1nc(C)c(-c2ccc(SCC(=O)Nc3ccc(Br)cc3)nn2)s1` gave TDP1 cell CPT 21µM* and TDP1 cell noCPT inconclusive.
For c1ccc(-c2nc3c4ccccc4ccn3c2CN2CCOCC2)cc1 the results were IL-1B inflam inh -11, HT1080NT lethal -23%, HT1080 IDH1KD tx -1%, TDP1 cell CPT 10µM* and TDP1 cell noCPT 18µM*.
Screening Nc1ccccc1C(=O)NCC1(c2ccccc2)CCCC1 returned IL-1B inflam inh -7, HT1080NT lethal -2%, HT1080 IDH1KD tx -11%, TDP1 cell CPT inconclusive and TDP1 cell noCPT inconclusive.
For COc1ccc(Br)cc1-c1noc(-c2ccccc2F)n1 the results were IL-1B inflam inh 14, HT1080NT lethal 9%, HT1080 IDH1KD tx 9%, TDP1 cell CPT -5% and TDP1 cell noCPT 2%.
`Cc1cccc(OCC(=O)Nc2cc(C)c(O)c(-c3nc4ccccc4o3)c2)c1` gave TDP1 cell CPT 11µM* and TDP1 cell noCPT inconclusive.
Screening CCC(=O)NC1=C(C#N)C2(CCCC2)Cc2ccccc21 returned IL-1B inflam inh 2, HT1080NT lethal 4%, HT1080 IDH1KD tx 6%, TDP1 cell CPT 24% and TDP1 cell noCPT -16%.
For CCOC(=O)c1c(NC(C)=O)sc2c(O)c(CN3CCN(CC)CC3)ccc12 the results were IL-1B inflam inh -63*, HT1080NT lethal inconclusive, HT1080 IDH1KD tx -10%, TDP1 cell CPT inconclusive and TDP1 cell noCPT -17%.
CCOc1ccc2nnc(-c3ccc(Br)cc3)n2n1 was read as IL-1B inflam inh 11, HT1080NT lethal 6%, HT1080 IDH1KD tx -1%, TDP1 cell CPT inconclusive and TDP1 cell noCPT 15µM*.
CCOc1ccc(-c2n[nH]c(=S)n2Cc2ccccc2)cc1 was read as IL-1B inflam inh -13, HT1080NT lethal -3%, HT1080 IDH1KD tx 0%, TDP1 cell CPT inconclusive and TDP1 cell noCPT 21µM*.
Screening COc1ccc(/C=C/C(=O)c2c(C)nc3ccccn23)cc1 returned IL-1B inflam inh -5, HT1080NT lethal 16%, HT1080 IDH1KD tx 16%, TDP1 cell CPT -12% and TDP1 cell noCPT -9%.
For CC(C)Oc1ccc(C(=O)NC(=S)Nc2ccc(CN3CCOCC3)cc2)cc1 the results were IL-1B inflam inh -27, HT1080NT lethal 8%, HT1080 IDH1KD tx 9%, TDP1 cell CPT inconclusive and TDP1 cell noCPT 18µM*.
COc1cc2sc(-c3ccccc3OC)c(-c3ccc(OCCN4CCOCC4)cc3)c2cc1OC was read as IL-1B inflam inh -23, HT1080NT lethal inconclusive, HT1080 IDH1KD tx inconclusive, TDP1 cell CPT inconclusive and TDP1 cell noCPT inconclusive.
Screening CCC(C)NC(=O)CCC(=O)N1Cc2ccccc2Oc2ncccc21 (stereo not drawn) returned TDP1 cell CPT -11% and TDP1 cell noCPT -15%.
For CN(Cc1ccc(F)cc1)C(=O)COc1ccccc1-c1ccccc1 the results were IL-1B inflam inh inconclusive, HT1080NT lethal -13%, HT1080 IDH1KD tx -5%, TDP1 cell CPT inconclusive and TDP1 cell noCPT -28%.
Screening COc1ccc(CNS(=O)(=O)CCNCCc2ccccc2)cc1 returned IL-1B inflam inh -6, HT1080NT lethal 9%, HT1080 IDH1KD tx 10%, TDP1 cell CPT 2% and TDP1 cell noCPT inconclusive.
`COc1cc(/C=N/NC(=S)NC2CC3C=CC2C3)cc(OC)c1OC` (stereo not drawn) gave HT1080NT lethal -8%, HT1080 IDH1KD tx -23%, TDP1 cell CPT inconclusive and TDP1 cell noCPT inconclusive.
